Test results published in PubChem BioAssay (NCI).
About 83,000 compounds went through this panel and 20% of them were active in at least one assay; those are over-represented in the sample as a whole.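 Assay: single dose, 48 h. Readout: percent growth (0 = no net growth; negative = cell death). Active: <10.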 Unmarked numbers belong to inactive results. Calls of active or inactive are those of the source.

Assays:
Assay in all cases: NCI-60 one-dose screen, 48 h (100 = growth as untreated, 0 = no growth, -100 = all killed)
Conditions in all cases: 10 µM unless noted
[1] = test system: T-47D breast
[2] = test system: BT-549 breast
[3] = test system: MDA-MB-435 melanoma
[4] = test system: SW-620 colon
[5] = test system: MCF7 breast
[6] = test system: HCC-2998 colon
[7] = test system: KM12 colon

| Structure (SMILES) | growth [1] | growth [2] | growth [3] | growth [4] | growth [5] | growth [6] | growth [7] |
| --- | --- | --- | --- | --- | --- | --- | --- |
| CN(Cc1cnc2nc(N)nc(N)c2n1)c1ccc(C(=O)NC(CCC(=O)O)C(=O)O)cc1Br (centres undefined) | 44.3% | 61.9% | 39.5% | 28.6% | 19% | 57.1% | 28.4% |
| O=C1/C(=C/c2ccc(O)c(O)c2)COc2ccc(-c3ccccc3)cc21 | 15.4% | 31.7% | -6.77% (active) | -38.3% (active) | 16% | -23% (active) | 19.6% |
| COc1ccc2c(c1)/C(=N/c1n[nH]c(=S)s1)C(=O)N2 | 69.6% | 113% | 104% | 91.3% | 25.1% | 107% | 89% |
| CN(Cc1ccccc1)c1nc(Cl)c(C2CC(c3ccccc3)=NN2c2ccccc2)s1 (centres undefined) | 71.9% | 118% | 98% | 101% | 82.4% | 93% | 89.7% |
| O=C(CC(=O)Nc1cccc(C(=O)O)c1)Nc1cccc(C(=O)O)c1 | 92.4% | 98.8% | 87.4% | 90% | 101% | 102% | 112% |
| CC/C=C\C[C@H](O)C/C=C1/C(=O)C=C[C@@H]1C/C=C\CCCC(=O)O | 12% | 46.2% | 36.9% | 49.6% | 13.9% | 57.7% | 41.6% |
| C=C1C(=O)O[C@H]2[C@H]1CC/C(Cn1cc(CCC)nn1)=C\CC[C@@]1(C)O[C@@H]21 | -40.1% (active) | 40.4% | 36.2% | -0.143% (active) | 11.1% | 73.6% | 81.1% |
| Nc1ncnc2c1N=C(c1ccc3c(c1)OCO3)CC(c1cccc(Nc3ccnc4cc(C(F)(F)F)ccc34)c1)N2 (centres undefined) | 87.5% | 112% | 92.6% | 69.1% | 36.6% | 90.6% | 50.1% |
| CC(=O)/C(=C/c1ccc([N+](=O)[O-])cc1)C(=O)c1ccccc1 | 67.6% | 89.8% | 77.3% | 65.4% | 29.2% | 95.2% | 58.9% |
| C=C1C(=O)O[C@H]2[C@H]1CC/C(COC(=O)/C=C/C(=O)OC/C1=C/CC[C@@]3(C)O[C@H]3[C@H]3OC(=O)C(=C)[C@@H]3CC1)=C\CC[C@@]1(C)O[C@@H]21 | 32.9% | 93.9% | 80.4% | 6.25% (active) | 22.2% | 106% | 90% |
| O=C1C(Nc2ccccn2)=C(I)C(=O)c2ncccc21 | -42.5% (active) | -68.5% (active) | -82.2% (active) | -64.6% (active) | -58.7% (active) | 53.1% | -26.1% (active) |
| CC1CCN(C(=S)SCC(=O)NC(=O)c2ccccc2)CC1 | 84.7% | 106% | 106% | 105% | 95.7% | 115% | 97% |
| O=c1c2c3c(sc2n2c(-c4cc(-c5ccccc5)no4)nnc2n1Cc1ccccc1)CCCC3 | 53.3% | 91.9% | 106% | 106% | 97.1% | 101% | 95.5% |
| COc1ccc2nc(Cl)c(/C=C3\CC(c4ccccc4)=NN(c4ccccc4)C3=O)cc2c1 | 73.1% | 43.3% | 90.3% | 88.7% | 82% | 85% | 90.3% |
| COc1ccc(N2CCN(C(=O)c3sc4nc(C)c(Br)c(C)c4c3N)CC2)cc1 | 79% | 88.2% | 98.7% | 104% | 81% | 97.1% | 94% |
| CN(C)CCCC1(c2ccc(F)cc2)OCc2cc(-c3cc4ccccc4s3)ccc21 (centres undefined) | -2.98% (active) | 80.1% | -84.4% (active) | -70% (active) | -53.5% (active) | -78.4% (active) | -72.1% (active) |
| CN1CCN(Cc2ccc(NC(=O)c3cncc(C#Cc4cnc(N)c5ccc(F)cc45)c3)cc2C(F)(F)F)CC1 | 43.5% | 42% | 19.3% | -64.4% (active) | 13.2% | 34.8% | 7.82% (active) |
| CCCn1nc(C(=O)N(C)Cc2ccccc2)c2c1CCC(N1CCc3ccccc31)C2 (centres undefined) | 108% | 94.8% | 106% | 104% | 85.3% | 116% | 106% |
| COc1cccc(/C=C/C(=O)c2cccc(Nc3nc(Nc4ccccc4)nc(Nc4ccccc4)n3)c2)c1 | 53.5% | 99% | 91.4% | 40.5% | 21.9% | 21.6% | 62.8% |

| Structure (SMILES) | growth [1] | growth [2] | growth [3] | growth [4] | growth [5] | growth [6] | growth [7] |
| --- | --- | --- | --- | --- | --- | --- | --- |
| COc1ccc(/C(C)=C(/c2ccc(OCCCN(C)C)cc2)c2ccc(OC(=O)c3ccccc3)cc2)cc1 | 49.7% | 87% | 85% | 88.8% | 31% | 88.3% | 75.2% |
| COC(=O)CC[C@@H]1O[C@@H](c2ccc(F)cc2)[C@@H](O)[C@H]1O | 104% | 105% | 98.4% | 101% | 96% | 99.6% | 99.7% |
| O=C(O)c1cn(C2CC2)c2cc(N3CCN(C(=O)Nc4nc(-c5ccc(Br)cc5)cs4)CC3)c(F)cc2c1=O | 27.3% | 1.15% (active) | 9.05% (active) | 21.6% | 5.12% (active) | 35.4% | 11.1% |
| COc1cc(/C=C2\CN(S(=O)(=O)c3ccccc3)C/C(=C\c3cc(CN4CCCCC4)c(O)c(OC)c3)C2=O)cc(CN2CCCCC2)c1O | 89.2% | -39.9% (active) | -88.6% (active) | -74.5% (active) | -51.9% (active) | -68% (active) | -87.1% (active) |
| CSc1nn2c(-c3ccc4ccccc4c3)ccnc2c1C#N | 18.8% | 44% | -63.6% (active) | 9.09% (active) | 10% (active) | 52.2% | 5.75% (active) |
| CC(=O)OC(c1ccccc1)C1CCOC1=O (centres undefined) | 106% | 120% | 96.3% | 102% | 102% | 97.2% | 106% |
| Cc1cccc[n+]1C1c2ccccc2-c2ccccc21 | 60.8% | 86.8% | 102% | 103% | 95.1% | 105% | 101% |
| CN1CCN(c2ccc3nc4c(nc3c2C(F)(F)F)C(=O)c2ncccc2C4=O)CC1 | -28.4% (active) | -97% (active) | -91.8% (active) | 4.71% (active) | -57% (active) | -26.9% (active) | 13% |
| CCCCCN(CCCCC)CC(O)c1cc(C)c2ccc3cc(C(C)C)ccc3c2c1 (centres undefined) | 53.3% | 90.5% | 0.846% (active) | -75.3% (active) | -86.2% (active) | -50.8% (active) | -64.7% (active) |
| Clc1ccccc1-c1cnn2cc(-c3ccccc3)cnc12 | 78.9% | 83.1% | 44.8% | 76.9% | 75.3% | 85.9% | 63.8% |
| COc1ccc2[nH]cc(-c3nc(-c4c[nH]c5c(Cl)nccc45)cs3)c2c1 | 24.5% | 51.3% | 51.8% | 1.95% (active) | 54.7% | 68.6% | 33.3% |
| Cc1cccc2c1C[C@@]1(C2=O)C(c2ccc(C(C)(C)C)cc2)=NOS1=O (some centres undefined) | 70.2% | 104% | 109% | 100% | 66.2% | 109% | 91.9% |
| COc1ccc(C2=NN(C(C)=O)C(c3cn(-c4ccccc4)nc3-c3ccc(Cl)cc3)C2)cc1 (centres undefined) | 7.93% (active) | 48.4% | 34.2% | 17.3% | 21.8% | 36.3% | 29.6% |
| O=C(Cc1ccc(NC(=O)c2cccc(Cl)c2)cc1)NCc1ccccc1 | 54.2% | 61% | -30.1% (active) | 25.3% | 22.1% | 73.3% | 24.8% |
| O=C(Nc1cc(Cl)ccc1O)c1cccc(Nc2ccnc(C(F)(F)F)c2)c1 | 10.8% | 34.9% | 31.2% | 62.9% | 26% | 25.5% | 36.5% |
| O=c1ccc(=O)n(-c2nc(-c3ccc([N+](=O)[O-])cc3)cs2)[nH]1 | 98.5% | 98.5% | 99.1% | 101% | 90.1% | 106% | 99.6% |
| COc1ccc(Nc2ncccc2/C=C/C(=O)c2cc(OC)c(OC)c(OC)c2)cc1 | -4.22% (active) | -35% (active) | -35.8% (active) | -68.3% (active) | -61.3% (active) | -75.9% (active) | -87.5% (active) |
| CN1CCN(c2ccc(NC(=O)c3cncnc3Nc3ccc(OCc4cccc(F)c4)c(Cl)c3)cc2)CC1 | 72.9% | 102% | -72.3% (active) | -30.5% (active) | 13.4% | 71.5% | 75.8% |
